# Measurements taken from the supplement of paper PMC9177965.
# System: HT29 RNF43 G659fs (RNF43 659mut, CRISPR-edited)
# Assay: cell viability activity relative to DMSO (negative = inhibition); higher = more viable cells (less growth inhibition)
# Details: 5 µM; 96 h
# Description: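 Broad Repurposing Library primary screen at a single dose of 5 uM. HT29 sg-Ctrl and HT29 RNF43 G659fs CRISPR-edited isogenic cells were seeded at 2500 cells/well in 384-well plates in duplicate and treated for 96 h. Viability was read by CellTiter-Glo and reported as % activity relative to DMSO, with MG132 as the positive control (negative = growth inhibition).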
row,SMILES,cell viability activity [%]
1,CCCCCCOc1nsnc1C1=CCCN(C)C1,-59.1
2,O=C(c1c(F)ccc(NS(=O)(=O)N2CC[C@@H](F)C2)c1F)c1c[nH]c2ncc(-c3cnc(C4CC4)nc3)cc12,-66.1
3,NNc1nncc2ccccc12,-46.5
4,COc1c(C)c2c(c(O)c1C/C=C(\C)CCC(=O)O)C(=O)OC2,-22.3
5,CCn1c(=O)c(-c2cc[nH]n2)cc2c(C)nc(N)nc21,-54.4
6,N#Cc1ccc(Cn2cncc2CN2CCN(c3cccc(Cl)c3)C(=O)C2)cc1,-45.7
7,CC[C@H](CO)Nc1nc(NCc2ccc(-c3ccccn3)cc2)c2ncn(C(C)C)c2n1,-92
8,Cn1ncc(Cl)c1-c1cc(C(=O)N[C@H](CN)Cc2ccc(F)c(F)c2)oc1Cl,-70.4
9,Cc1c(-c2ccc(O)cc2)n(Cc2ccc(OCCN3CCCCCC3)cc2)c2ccc(O)cc12,-67.2
10,CC(C)=CCC/C(C)=C/CC/C(C)=C/CSc1ccccc1C(N)=O,-26.6
11,O=P(O)(O)C(O)(Cn1ccnc1)P(=O)(O)O,-39.2
12,CC(=O)c1cnc2ccc(-c3cc(Cl)c(O)c(Cl)c3)nc2c1N[C@H]1CC[C@H](CN(C)C)CC1,-89.2
13,N#Cc1ccc(COC[C@H]2O[C@@H](n3c(NCc4ccc(Cl)c(Cl)c4)nc4c(N)ncnc43)[C@H](O)[C@@H]2O)cc1,-24.9
14,c1ccc(CNc2nc(NCc3ccccc3)c3ccccc3n2)cc1,-22
15,NCCCCNCCCN,-26.8
16,FC(F)(F)Oc1ccc2nc(-c3ccc(OCCOCCOc4ccc(-c5nc6ccc(OC(F)(F)F)cc6[nH]5)nc4)cn3)[nH]c2c1,-37.9
17,Cc1ccc(C(=O)Nc2cccc(C(F)(F)F)c2)cc1Nc1nc(-c2cccnc2)nc2c1cnn2C,-36.8
18,CC[C@@]1(O)C(=O)OCc2c1cc1n(c2=O)Cc2c-1nc1cc(F)c(C)c3c1c2[C@@H](N)CC3,-91.7
19,CN1CCN(Cc2ccc(Nc3ncc(Cl)c(Nc4ccccc4S(=O)(=O)N(C)C)n3)cc2)CC1,-94.8
20,COc1cc(/C=C/c2ccc(OC)cc2OC)cc(OC)c1,-65.4

row,SMILES,cell viability activity [%]
1,Nc1nc2[nH]cnc2c(=S)[nH]1,-81.6
2,COC(=O)Nc1nc2cc(C(=O)c3ccc(F)cc3)ccc2[nH]1,-46.6
3,CNCc1ccc(-c2cc(-c3nc(-c4ccc(S(=O)(=O)C(C)C)cc4)cnc3N)on2)cc1,-78.3
4,CC[C@@H](C(=O)[C@@H](C)[C@@H](O)[C@H](C)CCc1ccc(C)c(O)c1C(=O)O)[C@H]1O[C@](CC)([C@H]2CC[C@](O)(CC)[C@H](C)O2)C[C@@H]1C,-65.8
5,C=CCc1cccc(/C=N/NC(=O)CN2CCN(Cc3ccccc3)CC2)c1O,-71.9
6,C[C@]12CC[C@@H]3c4ccc(O)cc4C[C@@H](CCCCCCCCC[S+]([O-])CCCC(F)(F)C(F)(F)F)[C@H]3[C@@H]1CC[C@@H]2O (stereo not given in full),-38.7
7,Cc1ccc(/C=C2\CNC/C(=C\c3ccc(C)cc3)C2=O)cc1,-93.6
8,Fc1cc(-c2cccc3ncc(-c4cnn(C5CCNCC5)c4)nc23)cc(F)c1CN1CCOCC1,-93.7
9,Nc1ccc(-c2cccc3c(=O)cc(N4CCOCC4)oc23)cc1,-64.9
10,CCOc1ccc(Cc2nccc3cc(OCC)c(OCC)cc23)cc1OCC,-32.7
11,CN(C)Cc1c(C(=O)NCCOc2ccc(C(=O)NO)cc2)oc2ccccc12,-94.9
12,CC(C)(C)c1[nH]cnc1/C=c1\[nH]c(=O)/c(=C/c2ccccc2)[nH]c1=O,-55.7
13,COC(=O)C[C@](O)(CCCC(C)(C)O)C(=O)O[C@@H]1C(OC)=C[C@]23CCCN2CCc2cc4c(cc2[C@H]13)OCO4,-92.7
14,CCN1CCN(c2ccc(C(C)(C)NC(=O)c3cc4[nH]c5ccccc5c(=O)c4cc3F)cn2)CC1,-45.9
15,CCCC1(CCC)CCC2(CCN(CCCN(CC)CC)C2)CC1,-96.4
16,Cc1ccc2c(Br)cc(Br)c(OC(=O)c3ccccc3)c2n1,-27.6
17,CCn1cc(-c2ccnc3[nH]c(-c4cccc(CN(C)C)c4)cc23)c(-c2ccc(NC(=O)N(C)C)cc2)n1,-84.6
18,NC(=O)Nc1cc(-c2cccc(F)c2)sc1C(=O)N[C@H]1CCCNC1,-79.6
19,C[C@H]1O[C@@H](O[C@H]2[C@@H](O)C[C@H](O[C@H]3[C@@H](O)C[C@H](O[C@H]4CC[C@@]5(C)[C@H](CC[C@@H]6[C@@H]5CC[C@]5(C)[C@@H](C7=CC(=O)OC7)CC[C@]65O)C4)O[C@@H]3C)O[C@@H]2C)C[C@H](O)[C@@H]1O,-92.2
20,CN[C@H](C(=O)N[C@H](C(=O)N(C)[C@H](/C=C(\C)C(=O)O)C(C)C)C(C)(C)C)C(C)(C)c1ccccc1,-56.6
